# According to PubChem BioAssay:
# Where “and” joins values, the source holds several entries; their conditions need not be identical. Equal entries are not always repeated. Calls of active or inactive are those of the source. Rule as the data show it, unless noted: active = inhibition above about 80%; inactive = the rest.
# How the values were obtained:
# [1] = growth inhibition, single agent or in combination, cell-based, chromothripsis tumors, cisplatin or BGB combos (AID 1671449); settings: LFS_MB_P medulloblastoma cells;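 also: cells exposed for 96 hours; 0% = vehicle DMSO and 100% = killing by high DMSO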
# [2] = growth inhibition, single agent and combos, cell-based, chromothripsis tumors, cisplatin or BGB combos (AID 1671450); settings: HDN33 neuroblastoma cells, stronger effect = higher value;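 also: cells exposed to compound for four days; 0% = vehicle DMSO and 100% = cell killing by high DMSO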
# [3] = growth inhibition, single agents and combos, ICB984, cell-based, cisplatin or BGB combos, synergistic combos for chromothripsis tumors (AID 1671451; call rule not given here;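 also: cells exposed for 96 hours before readout; 0% = vehicle DMSO and 100% = killing by high DMSO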); settings: ICB984 medulloblastoma cells, drug combinations, stronger effect = higher value
# [4] = growth inhibition, single agents and combos, LFS_MB_1R, cell-based, cisplatin or BGB combos, synergistic combos for chromothripsis tumors (AID 1671452); settings: LFS_MB_1R medulloblastoma cells, stronger effect = higher value;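 also: cells exposed for 96 hours before readout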
# [5] = growth inhibition, single agents and combos, HTB85, cell-based, BGB or cisplatin IC20 combos, synergistic combos for chromothripsis tumors (AID 1671453); settings: HTB85 osteosarcoma cells, drug combinations, stronger effect = higher value;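 also: cells exposed for 96 hours before readout; 0% = vehicle DMSO and 100% = high DMSO killing control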
# [6] = growth inhibition, single agents and combos, CRL2098, cell-based, BGB or cisplatin IC20 combos, synergistic combos for chromothripsis tumors (AID 1671454); settings: CRL2098 osteosarcoma cells, drug combinations, stronger effect = higher value;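 also: cells exposed for 96 h before readout; 0% = vehicle DMSO and 100% = killing by high DMSO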
# [7] = growth inhibition, single agents and combos, HD-MB03, cell-based, BGB or cisplatin IC20 combos, synergistic combos for chromothripsis tumors (AID 1671455; in the data active = inhibition above about 83%;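 also: 0% = vehicle DMSO and 100% = high DMSO as cytotoxic control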); settings: HD-MB03 medulloblastoma cells, stronger effect = higher value
# [8] = growth inhibition, single agents and combos, UWB1.289, cell-based, BGB or cisplatin combos, synergistic combos for chromothripsis tumors (AID 1671456); settings: UWB1.289 ovarian carcinoma cells, stronger effect = higher value;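 also: cells exposed to compound for four days; 0% = vehicle DMSO and 100% = killing by high DMSO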
# [9] = growth inhibition, single agents and combos, LFS_MB_2R, cell-based, cisplatin combos, synergistic combos for chromothripsis tumors (AID 1671457); settings: LFS_MB_2R medulloblastoma cells, stronger effect = higher value;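 also: cells exposed to compound for four days before readout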
# [10] = growth inhibition, MDA-MB-436, cell-based, BGB or cisplatin combos, synergistic combos for chromothripsis tumors (AID 1671458; call rule not given here;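 also: cells exposed for 96 hours; 0% = vehicle DMSO and 100% = killing by high DMSO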); settings: MDA-MB-436 breast carcinoma growth inhibition, drug combinations, stronger effect = higher value
# [11] = UWB1.289_BRCA1 ovarian cancer growth, cell-based, BGB or cisplatin combinations (AID 1671459); settings: UWB1.289 BRCA1 ovarian carcinoma, drug combinations, stronger effect = higher value
# [12] = drug combination toxicity in non-malignant astrocytes – cell-based, BGB or cisplatin IC20 combos, cytotoxicity control for chromothriptic childhood tumor combination screen (AID 1671460); settings: Human astrocytes, viability inhibition, drug combinations, at 0.5 µM, stronger effect = higher value;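 also: cells exposed to compounds for 96 hours before viability readout; 0% = vehicle and 100% = killing control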
# [13] = BT084 cell growth, single and combined drugs, ICGC_MB145, cisplatin and BGB IC40 combos (AID 1671461); settings: BT084 medulloblastoma cells, drug combinations, stronger effect = higher value;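 also: cells exposed to drugs for 96 hours; 0% = vehicle DMSO and 100% = high DMSO full killing control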
# [14] = RCMB18 cell growth, single agent and combined, cisplatin and BGB IC40 combos (AID 1671462); settings: RCMB18 medulloblastoma cells, stronger effect = higher value;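 also: cells exposed to compound for four days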
# [15] = CRL1545 cell growth, single agent and combined, cisplatin and BGB IC20 combos (AID 1671464); settings: CRL1545 osteosarcoma cells, stronger effect = higher value;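 also: cells exposed to compound for 96 hours before readout; 0% = vehicle DMSO and 100% = high DMSO killing control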
# [16] = measured here: combination with BGB IC40, at 0.05 µM
# [17] = measured here: with BGB IC20 combination, at 0.5 µM
# [18] = measured here: with cisplatin IC20 combination, at 0.5 µM
# [19] = measured here: combination with cisplatin, at 0.5 µM
# [20] = measured here: combination with cisplatin, at 5 µM
structure (smiles),measurement,setting,value
Nc1nc(F)nc2c1ncn2C1OC(CO)C(O)C1O (stereo not drawn),inhibition,"[1]; at 0.5 µM, stronger effect = higher value",-23.4% (inactive) and 5.5% (inactive)
same,inhibition,"[1]; measured here: combination with BGB IC20, at 0.005 µM",-13.1% and 10.2%
same,inhibition,"[1]; measured here: combination with BGB IC40, at 0.005 µM",-4.16% and 17.3%
same,inhibition,[1]; [16],-14.8% and 4.66%
same,inhibition,"[1]; measured here: combination with cisplatin, at 0.5 µM, stronger effect = higher value",-27.4% and 14.8%
same,inhibition,"[1]; measured here: combination with cisplatin, at 5 µM, stronger effect = higher value",85.8% and 94.5%
same,inhibition,"[2]; BGB combo, at 5 µM",27.6% and 14.7%
same,inhibition,[2]; at 0.5 µM,-7.43% (inactive) and -36.4% (inactive)
same,inhibition,"[2]; cisplatin combo, at 5 µM",20.8% and 7.89%
same,inhibition,[2]; [17],3.36% and -26.3%
same,inhibition,[2]; [18],-16.4% and -54.5%
same,inhibition,"[2]; single agent, at 5 µM",45.6% and 12.3%
same,inhibition,"[3]; BGB IC20 combo, at 0.005 µM",20.7% and -6.33%
same,inhibition,"[3]; BGB IC40 combo, at 0.005 µM",-14.7% and -39.6%
same,inhibition,"[3]; BGB IC40 combo, at 0.05 µM",0.533% and 4.89%
same,inhibition,[3]; at 0.5 µM,-14.3% (inactive) and -20.5% (inactive)
same,inhibition,"[3]; cisplatin combo, at 0.05 µM",-3.04% and 2.23%
same,inhibition,"[3]; cisplatin combo, at 0.5 µM",-8.41% and -26.1%
same,inhibition,"[3]; cisplatin combo, at 5 µM",-23% and -33%
same,inhibition,"[3]; measured here: 5 uM single agent, at 5 µM",-7.66% and -8.57%
same,inhibition,[4]; at 0.5 µM,-2.13% (inactive) and -19.9% (inactive)
same,inhibition,[4]; [16],3.73% and -32%
same,inhibition,[4]; [19],9.09% and -1.53%
same,inhibition,[4]; [20],76.5% and 57.3%
same,inhibition,[5]; at 0.5 µM,3.43% (inactive) and -25.3% (inactive)
same,inhibition,"[5]; measured here: with BGB IC20, at 0.5 µM",-0.749% and -38.9%
same,inhibition,"[5]; measured here: with BGB IC20, at 5 µM",44.9% and 11%
same,inhibition,"[5]; measured here: with cisplatin IC20, at 0.5 µM",2.7% and -32%
same,inhibition,"[5]; measured here: with cisplatin IC20, at 5 µM",37% and 41.2%
same,inhibition,"[5]; single agent, at 5 µM",58.5% and 39.5%
same,inhibition,[6]; at 0.5 µM,94% (active) and 94.9% (active)
same,inhibition,"[6]; measured here: combination with BGB at IC20, at 0.5 µM",94.8% and 95%
same,inhibition,"[6]; measured here: combination with cisplatin at IC20, at 0.5 µM",91.9% and 95.1%
same,inhibition,[7]; at 0.5 µM,5.8% (inactive) and 2.84% (inactive)
same,inhibition,"[7]; measured here: combo with BGB at IC20, at 0.5 µM",3.8% and -3.69%
same,inhibition,"[7]; measured here: combo with cisplatin at IC20, at 0.5 µM",2.93% and 14.9%
same,inhibition,[8]; at 0.5 µM,2.58% (inactive) and -11.8% (inactive)
same,inhibition,"[8]; measured here: inhibition with BGB combination, at 0.05 µM",-5.13% and -19.7%
same,inhibition,"[8]; measured here: inhibition with cisplatin combination, at 0.05 µM",-18.9% and -14.7%
same,inhibition,[9]; at 0.5 µM,12% (inactive) and -3.14% (inactive)
same,inhibition,[9]; [19],3.75% and 4.65%
same,inhibition,[9]; [20],69.4% and 48.7%
same,inhibition,[10]; at 0.5 µM,2.72% (inactive) and -8.67% (inactive)
same,inhibition,"[10]; measured here: BGB combination, at 0.5 µM",0.63% and 6.32%
same,inhibition,"[10]; measured here: BGB combination, at 5 µM",12.4%
same,inhibition,"[10]; measured here: cisplatin combination, at 0.5 µM",-0.776% and -26.9%
same,inhibition,"[10]; measured here: cisplatin combination, at 5 µM",1.99% and 20.7%
same,inhibition,"[11]; BGB combination, concentration series, at 5 µM",34% and 13%
same,inhibition,[11]; at 0.5 µM,3.6% (inactive) and -10.5% (inactive)
same,inhibition,"[11]; cisplatin combination, concentration series, at 5 µM",32.8% and 23%
same,inhibition,[12],13.7% (inactive) and -16.7% (inactive)
same,inhibition,[12]; measured here: combo with BGB IC20,0.417% and -14%
same,inhibition,[12]; measured here: combo with cisplatin IC20,20% and -36.2%
same,inhibition,[13]; at 0.5 µM,-17.4% (inactive) and 8.96% (inactive)
same,inhibition,"[13]; cisplatin combination, at 0.5 µM",-38.6% and 6.07%
same,inhibition,"[13]; cisplatin combination, at 5 µM",36.8% and 59.3%
same,inhibition,"[13]; measured here: BGB IC40 combination 0.05 uM, at 0.05 µM",-18.2% and 2.24%
same,inhibition,"[13]; single agent, at 5 µM",-9.05% and -4.51%
same,inhibition,[14]; at 0.5 µM,0.9% (inactive) and -15.3% (inactive)
same,inhibition,"[14]; cisplatin combo, at 5 µM",44.7% and 68%
same,inhibition,"[14]; measured here: BGB IC40 combination, at 0.05 µM",1.47% and -4.03%
same,inhibition,[14]; [19],30.2% and -17.9%
same,inhibition,"[14]; single agent, at 5 µM",8.81% and -20.7%
same,inhibition,[15]; at 0.5 µM,8.8% (inactive) and -39.7% (inactive)
same,inhibition,[15]; [17],5.25% and -35.7%
same,inhibition,[15]; [18],9.12% and -44.9%
same,inhibition,"[15]; single agent, at 0.05 µM",-7.3% and -43.1%
same,inhibition,"[15]; single agent, at 5 µM",24% and -66.2%
